Test results published in ChEMBL document CHEMBL3988442, “University of Dundee, Small-Polar-MMV Screening Library” (2021).
The whole screen tested about 48,000 compounds, of which about 13,000 (27%) showed an effect of 50% or more. The list shows a part of the results.

test system: Wolbachia pipientis; assay: Anti-Wolbachia Cell-Based Screen; type: functional; parameters: scale not given: in the data most compounds retested in dose-response had high values; conditions: 5 µM

Compound | Percent Effect
Cc1cc(NC(=O)Cc2ccccc2O)cnc1N1CCCCC1 | 13.35%
Cc1nc(CN2CCCC(N(C)Cc3c(C)noc3C)C2)no1 (stereo not drawn) | 5.065%
Nc1nccc(N[C@H]2CN(CC(=O)NC3CCCCC3)C[C@@H]2C2CC2)n1 | -21.82%
CCN1C(=O)[C@]2(CC[C@@H]3CN(S(=O)(=O)CC(C)C)C[C@@H]32)N=C1C | -19.96%
O=C(Nc1cccnc1)[C@H]1C[C@@H]2CCN(c3nncs3)C[C@H]2O1.O=C(O)C(F)(F)F.O=C(O)C(F)(F)F | 12.63%
O=C(CCC(=O)N1CCNC(=O)C1c1cccc(F)c1)NC1CCCC1 (stereo not drawn) | -14.56%
COc1ccc(C)cc1C(=O)N1C[C@@H](CN(C)CCO)[C@@H](CO)C1 | -25.29%
Cc1cncc(C2CCCN(Cc3ccncc3)C2)n1 (stereo not drawn) | 93.31%
CSCc1ccc(CNCCN2CCOCC2)o1 | -4.251%
CSc1ccc(CNCCS(=O)(=O)N2CCOCC2)cc1 | -30.29%
CCOc1ccc(CNC(=O)c2cnc(OC)nc2)cc1 | -7.599%
CCCc1nc(CN(C)CC2CCN(CCO)CC2)no1 | -5.007%
CCC(=O)N1CCCCC1c1nc(O)c2c(n1)CN(S(=O)(=O)CC)CC2 (stereo not drawn) | 126.4%
Cn1cnc2c1CCN(CCOc1ccc3c(c1)CCC(=O)N3)C2 | -6.768%
Cc1cccc(C(=O)NCC2CCS(=O)(=O)C2)n1 (stereo not drawn) | 20.7%
Cc1cc(C)c(NC(=O)Nc2cnn(CC(O)CN(C)C)c2)c(C)c1 (stereo not drawn) | 101.9%
CS(=O)(=O)NCC(=O)N[C@H]1CN(c2cnccn2)C[C@@H]1C1CC1 | 0.2443%
O=C(CCc1ccccc1)N1C[C@@H]2CN(Cc3ccoc3)CCO[C@@H]2C1.O=C(O)C(F)(F)F | 22.25%
CCN(Cc1nc(C(C)C)no1)Cc1cccs1 | 12.81%
COc1ccc(Br)c(C(=O)N2CCCC(c3nc(C)no3)C2)c1 (stereo not drawn) | -8.45%
Cc1nc(-c2ccccc2C(=O)O)cc(C2CCN(C(C)C)C2)n1 (stereo not drawn) | 107.2%
CCCS(=O)(=O)NC(=O)c1ccc(Br)o1 | -3.964%
O=C(O)C(F)(F)F.O=C(O)C(F)(F)F.c1cnn(CCCO[C@@H]2CC[C@H]3[C@H]2OCCN3CC2CCOCC2)c1 | 107.9%
Cc1cnn(CCC(=O)N2CCN(c3ncccc3Cl)CC2)c1 | 8.116%
Cc1cc(CN2CCCC2c2noc(C(C)C)n2)on1 (stereo not drawn) | 98.26%
CCN(CC)[C@H]1COC[C@@H]2CN(Cc3cnn(C)c3)C[C@@H]21 | 13.67%

Compound | Percent Effect
CCC(=O)N(C)C1CCN(Cc2ncc(C)c(OC)c2C)CC1 | 9.191%
COc1c(C2CCCN2C(=O)Cc2c(C)noc2C)c(C)nn1C (stereo not drawn) | -5.371%
Cc1noc(CNc2ccc(C(=O)N3CCCC(C)C3)cc2C)n1 (stereo not drawn) | 71.8%
Cc1c(NCCOCC(F)(F)F)cccc1C(=O)N1CCCC1 | 1.47%
CC(C)N1CC(C(=O)NCc2ccc(S(=O)(=O)N(C)C)cc2)CC1=O (stereo not drawn) | 136.1%
COc1ccccc1Oc1ncccc1CNC(=O)[C@H](C)O | -22.76%
O=C(Nc1cc(-c2ccccn2)no1)C1CC1 | -13.86%
CC(C)(O)CN1CC(C)(C)CN(C(=O)CCc2ccccc2)CC1=O | 88.99%
Cn1nccc1CNC(=O)Nc1cc(C(F)(F)F)c[nH]c1=O | -6.749%
Cc1ccc(C)c(OC2CCN(C(=O)NCC(=O)N3CCCC3)CC2)c1 | 99.13%
CC(NC(=O)NCc1ccccn1)c1cccs1 (stereo not drawn) | 95.38%
CCn1c(CN(C)CC(F)(F)F)nc2c(F)cccc21 | -13.63%
COc1cc(C(=O)NCCc2ccc(Cl)cc2)on1 | -4.303%
Cc1ccsc1C(=O)N1CCCn2c(nc(CN(C)C)cc2=O)C1.O=C(O)C(F)(F)F | -10.18%
O=C(NCc1cc2n(n1)CCCN(Cc1ccc(Cl)s1)C2)C1CCC1 | -18.59%
CC(C(=O)NCc1ccc2c(c1)OCCO2)n1cncn1 (stereo not drawn) | 116.3%
O=C(c1cccnc1)N1CCN2C(=O)N(Cc3ccc(F)cc3)C[C@H]2C1 | 2.014%
CO[C@@H]1CC[C@H]2[C@H]1OCCN2S(=O)(=O)C1CC1 | 111.8%
COc1cccc(-c2cc(NCc3nc(C)cs3)n(C)n2)c1 | -29%
CS(=O)(=O)N1CC2(CCN(C3CCCCC3)CC2)Cc2ccccc21 | 114.5%
CCc1ncc(C(=O)N2CCCCC2Cn2cccn2)s1 (stereo not drawn) | -1.613%
Cc1cc2n(n1)CC(CNC1CCN(Cc3ccccc3C)CC1)CN2 (stereo not drawn) | -1.399%
CS(=O)(=O)c1cccc(S(=O)(=O)NC(=O)c2cscn2)c1 | -9.351%
COc1ccc(CN2Cc3cnn(C)c3C(COCC3CC3)C2)cc1 (stereo not drawn) | 13.17%
O=C(C1CC1)N1CCCC(c2nc(O)cc(-c3ccncc3)n2)C1 (stereo not drawn) | 87.21%
Cc1nc(C)n(CC2CN(CCn3cccn3)CCO2)n1 (stereo not drawn) | 6.801%

Compound | Percent Effect
O=C(NCCc1c[nH]cn1)C1CCCN(C2CCOCC2)C1 (stereo not drawn) | -7.633%
Cc1ncc(CNC(=O)N(C)Cc2ccc([S+](C)[O-])cc2)s1 (stereo not drawn) | -5.78%
CCn1ncc2c1CCCC2NCc1ccc(C)s1 (stereo not drawn) | -6.275%
Cc1cc(C(=O)N2CCc3ncnc(N4CCSCC4)c3CC2)[nH]n1 | -7.195%
COc1ncccc1CNC(=O)c1cccc(C)n1 | 6.477%
CN(CCc1ccccc1)Cc1cc(C(=O)N2CCSCC2)no1 | -17.09%
CNc1ncc(CN(C)C(=O)c2ccc(C3CCCO3)s2)cn1 (stereo not drawn) | -2.521%
COCc1ccccc1C(=O)N1CCN(C2=NCC(C)(C)S2)CC1 | -20.33%
Cc1ccc(F)c(S(=O)(=O)NCc2[nH]ncc2Br)c1 | -8.756%
O=C(c1ccco1)N1CC[C@@H]2[C@H]1CCC(=O)N2c1ccccc1 | 9.276%
COCC1CN(C(=O)c2cccn2C)Cc2cnn(C)c21 (stereo not drawn) | 3.786%
Cn1cc(CNc2cnn(CCO)c2)c(-c2ccncc2)n1 | -19.35%
CCS(=O)(=O)c1ncc(CN(C)Cc2ccccc2OC)n1CCOC | -30.57%
COc1cccc(F)c1C(C)NC(=O)NCc1ccnc(C)n1 (stereo not drawn) | 15.11%
O=C(CCc1ccco1)Nc1ncn(CC(=O)N2CCCCCC2)n1 | 1.429%
Cc1nnc(N2C[C@@H]3CCCO[C@@H]3[C@H](N3CCCC3=O)C2)s1.O=C(O)C(F)(F)F | -2.907%
CC(C)(C)C(Cn1ccnc1)NC(=O)NCc1ccco1 (stereo not drawn) | 10.62%
C[C@@H]1CN(c2nc(O)cc(Cc3ccccc3F)n2)C[C@H](C)O1 | 156.7%
CC(C)S(=O)(=O)CC(=O)NCC(Cc1ccc(F)cc1)C(N)=O (stereo not drawn) | 124.5%
CC(C)NC(=O)c1nc2c(s1)CCCN2C(C)C | 3.81%
CC(c1nc(C2CC2)no1)N(C)Cc1ccc2c(c1)OCCO2 (stereo not drawn) | 0.3167%
O=c1cc(N2CCCC2)cnn1CC(F)F | 95.3%
CC(C)(C)c1n[nH]c(C2CN(C(=O)CCc3cscn3)CCO2)n1 (stereo not drawn) | -3.136%
c1ccc(CSc2nnc(C3CC3)s2)nc1 | -7.286%
O=C(O)C(F)(F)F.O=C([C@@H]1CC[C@@H]2[C@@H](CCN2CCOCc2ccccc2)O1)N1CCCC1 | -30.56%
CCCC(C)N(C)Cc1nnc(-c2ccc(Br)s2)o1 (stereo not drawn) | -85.49%

Compound | Percent Effect
COc1cccc(-c2n[nH]c3c2CN(C(=O)c2cc(C)n(C)n2)CC3)c1 | -0.6407%
COc1ccccc1CC(NC(=O)N1CCOCC1)C(C)C (stereo not drawn) | -8.474%
N#Cc1ccccc1N1CCCN(C(=O)CCc2nccs2)CC1 | 6.343%
Cc1nc(C)c(C(=O)N2CCc3c(Cl)cccc32)o1 | -6.606%
CC(C)N(C)Cc1nnc2n1CCCN(C(=O)C1CCCO1)C2 (stereo not drawn) | -11.05%
Cc1nc(CN2CCN(C(=O)c3ccn(C)c(=O)c3)CC2)cs1 | 11.68%
Cc1ccc(=O)n(CC2(O)CCN(Cc3cccs3)CC2)n1 | 102.3%
CCN(CC)C(=O)c1ccc(Cl)c(NC(=O)c2cc[nH]n2)c1 | 48.61%
CC(C)N1CCC(N2CCCC(C(=O)NCC3(O)CCCCC3)C2)CC1 (stereo not drawn) | 0.6612%
Cc1nc(NC(=O)c2c(-n3cnnn3)sc(C)c2C)sc1C | 111.3%
Cc1ccc2[nH]c(=O)cc(C(=O)N[C@@H]3C[C@@H](CO)N(C)C3)c2c1 | 108.3%
CC(=O)NC1CCN(c2nc(N(C)C)nc3c2CCN(C(C)=O)C3)CC1 | 3.638%
CNc1ccc(CC2CCCN(C(=O)c3cncnc3C)C2)nn1 (stereo not drawn) | -8.103%
CCN(CC)S(=O)(=O)c1ccc(OC)c(NC(=O)CSC)c1 | -7.74%
CSCCC(NC(N)=O)C(=O)NCc1cnn(-c2ccccc2)c1 (stereo not drawn) | -24.8%
O=C(c1cc(Cl)c(Br)[nH]1)N1CCN(Cc2ccco2)CC1 | 4.507%
COCCN1CCC(N(Cc2noc(C3CC3)n2)C(C)=O)C1 (stereo not drawn) | 0.8027%
CC(C)N1CCCC(CNC(=O)Cc2csc(-c3cccnc3)n2)C1 (stereo not drawn) | 3.537%
COc1ccc(-c2noc(C(N)CCSC)n2)cc1 (stereo not drawn) | 92.78%
CCc1cnc(NCCS(=O)(=O)N(C)C)nc1 | -13.3%
O=C(NC1CCCN(CCc2ccccc2)C1)c1cnccn1 (stereo not drawn) | 115.1%
Cc1ccc(S(=O)(=O)NC(=O)COc2cccc(C#N)c2)c(C)c1 | 41.14%
CCOC(C)c1noc(CN2CCN(c3ccncc3)CC2)n1 (stereo not drawn) | -6.635%
O=C1CCCCN1c1cccc(CNC2CCCC2)c1 | 0.3467%
Cn1nccc1-c1ccc2nc(C3CCN(CCO)CC3)nn2c1.O=C(O)C(F)(F)F | -15.06%
